Sampled rows, rich in hits. Any-hit rate of the full collection: about 3.4%.
sPLA2-III inh: human group III sPLA2 inhibitors, primary screen, biochemical, QFRET, BODIPY PC-A2 liposome substrate; Group 3 secretory phospholipase A2 (Homo sapiens), Q9NZ20; QFRET BODIPY PC-A2 liposome hydrolysis, fluorescence; inhibition, % at 12.2 µM; 370,000 tested, 0.56% active;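 active means inhibition above mean plus 3 SD of compounds lying within the high and low control bounds, cut at about 19% in these data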
PLC-gamma1 inh: PLC-gamma1 enzyme inhibitors, primary screen, biochemical, fluorescence, purified enzyme | 1-phosphatidylinositol 4,5-bisphosphate phosphodiesterase gamma-1 (Homo sapiens), P19174 | fluorogenic substrate | inhibition, % at 12.2 µM | 370,000 tested, 0.84% active | AID 720700, 2013; in the data active means inhibition above about 9.5%
ADAM17 inh: ADAM17 inhibitors, primary screen, biochemical, QFRET; recombinant ADAM17, EDANS/DABCYL FRET peptide cleavage; 370,000 tested, 0.83% active; AID 720648, 2013; Disintegrin and metalloproteinase domain-containing protein 17 (Homo sapiens), P78536; inhibition, % at 6.95 µM;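 active means inhibition above the mean of compounds lying between control limits plus 3 SD, set per campaign, cut at about 8.5% in these data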
Target sequence (P78536 215-824 limits assumed): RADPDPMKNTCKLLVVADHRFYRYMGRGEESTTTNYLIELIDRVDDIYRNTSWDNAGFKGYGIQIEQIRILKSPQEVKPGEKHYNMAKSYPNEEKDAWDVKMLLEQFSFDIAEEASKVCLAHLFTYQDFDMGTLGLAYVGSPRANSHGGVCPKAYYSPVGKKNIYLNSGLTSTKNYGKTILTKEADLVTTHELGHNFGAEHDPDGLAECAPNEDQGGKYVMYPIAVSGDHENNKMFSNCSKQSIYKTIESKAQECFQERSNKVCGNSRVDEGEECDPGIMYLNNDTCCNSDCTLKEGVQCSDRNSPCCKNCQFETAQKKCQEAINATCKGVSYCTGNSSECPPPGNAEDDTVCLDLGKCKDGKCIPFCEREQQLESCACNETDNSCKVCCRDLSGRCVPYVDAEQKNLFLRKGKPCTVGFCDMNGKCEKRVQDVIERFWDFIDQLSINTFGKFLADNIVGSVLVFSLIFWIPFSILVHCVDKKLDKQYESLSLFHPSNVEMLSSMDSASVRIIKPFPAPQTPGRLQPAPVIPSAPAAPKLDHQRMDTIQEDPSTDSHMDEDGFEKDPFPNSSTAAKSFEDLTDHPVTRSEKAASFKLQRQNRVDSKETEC
PLC-beta3 inh: human PLC-beta3 inhibitors, primary screen, biochemical, fluorescence. 370,000 tested, 0.18% active. Purified PLC-beta3, fluorogenic substrate. AID 720704, 2013. 1-phosphatidylinositol 4,5-bisphosphate phosphodiesterase beta-3 (Homo sapiens), Q01970. inhibition, % at 12.2 µM; in the data active means inhibition above about 11%
ADAM10 inh: human ADAM10 inhibitors, primary screen, biochemical, QFRET, HTS; recombinant ADAM10, EDANS/DABCYL FRET peptide cleavage, 3 h; 370,000 tested, 0.62% active; inhibition, % at 7 µM;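 active means inhibition above a per-campaign cutoff equal to the mean of compounds falling between control-based bounds plus 3 SD, cut at about 20% in these data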
proKLK7 act: proKLK7 zymogen activators, primary screen, biochemical, fluorescence intensity. Kallikrein-7 (Homo sapiens), P49862. purified proKLK7, EDANS-DABCYL substrate fluorescence; 100% is mature enzyme control, 0% vehicle. activation, % at 7 µM. 370,000 tested, 0.9% active. AID 652039, 2013;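 active means activation above the mean of all tested compounds plus 3 SD, computed per campaign excluding outliers beyond control limits, cut at about 13% in these data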
ADAM10 confirm: human ADAM10 inhibitors, confirmation, biochemical, QFRET, triplicate; inhibition, % at 6.95 µM; ADAM10 QFRET peptide cleavage, EDANS fluorescence; 2,100 tested, 1% active; shares compounds with ADAM10 inh;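 active means inhibition above about 20% chosen separately for each screening run, limit read from the data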
ADAM17 counter: ADAM17 inhibitors, counter-screen for ADAM10 exosite inhibitor project, biochemical, QFRET, high throughput | shares compounds with ADAM10 inh | ADAM17 QFRET peptide cleavage, EDANS fluorescence | inhibition, % at 6.95 µM | 2,100 tested, 0.5% active | AID 743214, 2013;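 active means mean triplicate inhibition above the solvent-only control wells' mean plus 3 SD, cut at about 12% in these data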
Of the large screens only hits and unclear results are named; the others gave an inactive call (follow-up assays come after a bar, where shown); ! = not active in a repeat.

CC(C)C[C@H](NC(=O)c1[nH]cnc1C(=O)Nc1ccc(CNC(=O)OC(C)(C)C)cc1)C(=O)OC(C)(C)C	ADAM17 inh 9.1, ADAM10 inh 25 | ADAM10 confirm 25 | ADAM17 counter inactive
O=C1N(CCCO)CCC12CCC(c1ccccc1)CC2 (stereo not drawn)	ADAM10 inh 88! | ADAM10 confirm inactive | ADAM17 counter inactive
COc1ccc(S(=O)(=O)N(CC(=O)Nc2ccc(S(=O)(=O)N3CCOCC3)cc2)c2ccccc2)cc1	ADAM10 inh 24 | ADAM10 confirm inactive | ADAM17 counter inactive
CNC(=S)N/N=C/c1cn(CCOc2ccc(OC)cc2)c2ccccc12	ADAM10 inh 20 | ADAM10 confirm inactive | ADAM17 counter inactive
COc1ccccc1-c1cc(C(=O)N/N=C/C=C/c2ccccc2[N+](=O)[O-])c2ccccc2n1	ADAM10 inh 20.2 | ADAM10 confirm inactive | ADAM17 counter inactive
COc1ccccc1-c1nnc(SC(C(=O)c2c[nH]c3ccccc23)c2ccccc2)n1C (stereo not drawn)	ADAM10 inh 23 | ADAM10 confirm inactive | ADAM17 counter inactive
C[C@H](c1ccccc1)N1C[C@@H](COCc2ccccc2)Oc2cccc(F)c2S1(=O)=O	none
O=C(Cn1nc(C(F)F)cc1C(F)F)NNC(=S)Nc1ccc([N+](=O)[O-])cc1	ADAM10 inh 21 | ADAM10 confirm inactive | ADAM17 counter inactive
O=C(NCCc1ccccc1)c1oc2ccccc2c1COc1ccccc1	ADAM10 inh 20 | ADAM10 confirm inactive | ADAM17 counter inactive
COc1cc2c(cc1OC)C1c3ccc(OC)c(OC)c3OCC1(O)C2 (stereo not drawn)	none
Cc1ccc2nc(-c3ccc(Cl)cc3)c(Cc3ccsc3)n2c1	none
COc1ccc(N2CCN(C(=O)c3ccc(C(C)(C)C)cc3)CC2)cc1	ADAM10 inh 88 | ADAM10 confirm inactive | ADAM17 counter inactive
c1ccc(NC2=Nc3cccc4cccc2c34)cc1	none
O=S(=O)(NC1CC1)c1ccc(Cl)cc1F	none
O=C(COC(=O)Cc1c(Cl)cccc1Cl)Nc1ccccc1-c1ccccc1	ADAM10 inh 23 | ADAM10 confirm inactive | ADAM17 counter inactive
COCCCNC(=O)CC1C[C@H](C(=O)N2CCCCC2)[C@@]2(C)c3[nH]c4ccccc4c3CCN2C1=O (stereo partly drawn)	none
C=CCC[C@@H](Cc1ccc(F)cc1)C(=O)OC[C@@H]1CCCN1C(=O)[C@@H](CC=C)CC(=O)N(CCO)Cc1ccccc1	ADAM10 inh 21 | ADAM10 confirm inactive | ADAM17 counter inactive
Cc1sc(NC(=O)CCS(=O)(=O)c2ccccc2)c(C#N)c1C	none
O=C(CNc1ccc2c(c1)OCO2)N/N=C\c1ccccc1Cl	none
C=CCC[C@@H](Cc1ccc(F)cc1)C(=O)OC[C@H](Cc1c[nH]c2ccccc12)NC(=O)[C@H](CC=C)CC(=O)NCCO	ADAM10 inh 22 | ADAM10 confirm inactive | ADAM17 counter inactive
CC(C)(C)OC(=O)[C@H](Cc1ccccc1)NC(=O)c1nc[nH]c1C(=O)N1CCN(c2ccccc2)CC1	ADAM10 inh 22 | ADAM10 confirm inactive | ADAM17 counter inactive
O=C(NCc1ccccc1)N1CCC(Cc2ccccc2)CC1	none

Screening results as filed in PubChem BioAssay.
